Assay outcomes: PubChem BioAssay, ICCB-Longwood Screening Facility, Harvard Medical School
This excerpt belongs to a sample that is enriched for hits.
Vaccinia pol inh: inhibitors of vaccinia virus processive DNA synthesis (E9 polymerase) | in vitro processive DNA synthesis, absorbance read-out; stronger effect = lower value | normalized absorbance, % (no concentration beside the values) | 46,000 compounds, 0.94% hits | AID 493162; in the data active = normalized absorbance mostly below about 85%, no sharp cut-off; inactive = mostly above about 86%
Numbers without * were called inactive.

SMILES	Vaccinia pol inh
c1ccc(-c2nc3cc(NCc4cccnc4)ccc3o2)cc1	100.2
O=c1[nH]c2ccccc2nc1/C=C(\O)c1cccc2ccccc12	99.7
CCCCN(Cc1ccco1)C(=O)c1cc2c(=O)oc3ccc(C)cc3c2s1	102.5
Fc1cccc(N=Cc2ccc3c(c2)OCO3)c1	85.5
N/C(=N\c1nc2ccccc2s1)NC(=O)c1cccc(Cl)c1	99.4
Nc1ccc2c(c1)nc(-c1ccccc1)c1cc(N)ccc12	98.5
N#CC(C#N)=C(N)SCc1ccccc1	115.0
O=C(NCC1CCCO1)c1ccc2c(c1)N(Cc1ccc(F)cc1)C(=O)/C(=C/c1ccccc1)S2 (stereo not drawn)	88.1
CC[n+]1oc(C)c2ccccc21	99.7
CC(C)(C)NC(=O)N1CCN(c2cc(C(F)(F)F)ccn2)CC1	77.7*
CSc1nc2c(sc3ccccc32)c(=O)n1-c1ccc(C)cc1	101.6
Cc1cccc2nc(CSCc3ccco3)cn12	79.8
O=C1Nc2ccccc2SC1C1C(=O)Nc2ccccc21 (stereo not drawn)	101.2
CC(c1ccccc1)N1C(=O)NC(=O)/C(=C/c2coc3ccccc3c2=O)C1=O (stereo not drawn)	91.4
O=C(Nc1ccccc1)N1CCN(c2ccc(C(F)(F)F)cn2)CC1	96.9
O=C(O)c1ccccc1C(=O)N1CCN(C2c3ccccc3-c3ccccc32)CC1	73.6*
COC(=O)c1nc(-c2ccccc2)oc1Nc1ccc(C)cc1	102.0
Cn1c(CCNC(=O)Cc2ccccc2)nc2ccccc21	90.1
Clc1ccc(SCc2nc3ncccn3c2Br)cc1	103.4
COc1ccc(CC(=O)N(Cc2nc(-c3ccc(Cl)cc3)no2)C(C)C)cc1OC	100.8
CCOC(=O)c1oc2ccccc2c1CO	77.0*
Cc1ccc(SCC(=O)N2CCc3ccccc32)cc1	99.9
Cc1cc(N=Cc2cc(Cl)cc(Cl)c2O)no1	56.3*
Clc1ccc2oc(-c3ccccc3)cc(=NCCCN3CCOCC3)c2c1	43.6*
CC(C)c1ccccc1NC(=O)c1cccc(S(=O)(=O)N(C)C)c1	101.0
SMILES	Vaccinia pol inh
COc1ccc(C2C(C(=O)NCCCN3CCC(C)CC3)c3ccccc3C(=O)N2C)cc1 (stereo not drawn)	97.3
CN1CCN(C(=O)CC23CC4CC(CC(Br)(C4)C2)C3)CC1	102.3
N#CC1=C(N=Cc2c(O)ccc3ccccc23)CCC1	99.0
Oc1ccc(C2(c3ccc(O)cc3)CCCC2)cc1	52.9*
COc1ccccc1NC(=O)COC(=O)C1(c2ccc(F)cc2)CCCC1	113.4
Cn1cnnc1SCC(=O)c1ccc(Cl)cc1	98.1
O=C(NCc1ccccc1)NC1(C(F)(F)F)Oc2ccccc2O1	92.9
CO[C@@]1(NC(=O)C(C(=O)O)c2ccc(O)cc2)C(=O)N2C(C(=O)O)=C(CSc3nnnn3C)CO[C@@H]21 (stereo partly drawn)	8.0*
CN(C)C(=O)Oc1ccnc(SCc2c(Cl)cccc2Cl)n1	129.7
CS(=O)(=O)c1ccc(Br)cc1	100.8
CC(=O)Nc1sc2c(c1CN1CCc3ccccc3C1)CCCC2	105.8
O=c1cc(-c2ccccc2)oc2ccc(Cl)cc12	102.5
CCOC(=O)c1cc(-c2ccnn2C(=O)c2ccccc2)on1	95.9
O=C(O)CSc1nc2ccccc2n2cnnc12	102.1
CS(=O)(=O)Nc1cc(NS(C)(=O)=O)cc(C(=O)O)c1	99.9
O=C(Sc1ccc(Cl)cc1)c1ccc(-c2cccs2)s1	99.0
CC(C)(C)C(=O)Nc1ccc(O)c(-c2nc3ccccc3s2)c1	98.9
Nc1c2c(nc3ccccc13)N(C1CCCCC1)CC2	87.4*
COc1ccc2nc(NC(=O)c3cccnc3)sc2c1	98.6
Cc1ccc(Nc2cc(C(=O)NCCC(C)C)c3ccccc3n2)cc1C	71.1*
N#Cc1ccc(CSc2nc(-c3cccs3)c3c(c2C(=O)O)CCCC3)cc1	99.6
CC1CC(C)CN(CC(O)Cn2c3ccccc3c3ccccc32)C1 (stereo not drawn)	91.6
Cc1ccc(NC(=O)c2c3c(nc4ccccc24)CCCC3)cc1	102.0
O=C(Cc1csc(Nc2ccc(Cl)cc2)n1)NCc1ccccc1	100.2
CC1(C)C(C=C(Cl)Cl)C1C(=O)N1CCCCC1 (stereo not drawn)	102.0
SMILES	Vaccinia pol inh
Cc1c(C(=O)/C=C/N(C)C)nnn1-c1ccccc1	96.4
COC(=O)C1=C(C)NC(C)=C(C(=O)OC)C1c1ccc(C(C)C)cc1	99.7
NC(=Nc1ccccc1)NC(=O)c1nc(Cl)c(N)nc1N	50.8*
O=C(CCCn1sc2ccccc2c1=O)N1CCc2ccccc21	94.9
O=C(CCC1CC(=O)Nc2ccccc21)NCc1ccccc1 (stereo not drawn)	84.4
Cn1c(SCc2ccccc2)nc2c([nH]c3ccccc32)c1=O	97.2
COC(=O)c1noc(C)c1C(=O)/C=C/N(C)C	40.4*
